According to PubChem BioAssay (NCATS):
Inconclusive results are not listed. Activity calls are given as the source filed them. Unless noted, calls come from the whole dose curve; as a rule, active = well fitted curve in the direction sought with a large enough effect; inconclusive = small, poorly fitted or top-dose-only effect, or another doubt; inactive = no such curve, though single readings can be large; an effect the other way counts as inactive or inconclusive.

Experiments:
[1] = molecular target: Voltage-gated inwardly rectifying potassium channel KCNH2 (Homo sapiens) (UniProt Q12809); assay: qHTS Assay for Small Molecule Inhibitors of the Human hERG Channel Activity (AID 588834);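 note: lower thallium flux fluorescence means stronger hERG block; nearly all actives have a fitted effect of over 50% in size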; note: potency is the fitted concentration of half-maximal effect
Voltage-gated inwardly rectifying potassium channel KCNH2 (Homo sapiens), sequence (Q12809 whole entry, looked up): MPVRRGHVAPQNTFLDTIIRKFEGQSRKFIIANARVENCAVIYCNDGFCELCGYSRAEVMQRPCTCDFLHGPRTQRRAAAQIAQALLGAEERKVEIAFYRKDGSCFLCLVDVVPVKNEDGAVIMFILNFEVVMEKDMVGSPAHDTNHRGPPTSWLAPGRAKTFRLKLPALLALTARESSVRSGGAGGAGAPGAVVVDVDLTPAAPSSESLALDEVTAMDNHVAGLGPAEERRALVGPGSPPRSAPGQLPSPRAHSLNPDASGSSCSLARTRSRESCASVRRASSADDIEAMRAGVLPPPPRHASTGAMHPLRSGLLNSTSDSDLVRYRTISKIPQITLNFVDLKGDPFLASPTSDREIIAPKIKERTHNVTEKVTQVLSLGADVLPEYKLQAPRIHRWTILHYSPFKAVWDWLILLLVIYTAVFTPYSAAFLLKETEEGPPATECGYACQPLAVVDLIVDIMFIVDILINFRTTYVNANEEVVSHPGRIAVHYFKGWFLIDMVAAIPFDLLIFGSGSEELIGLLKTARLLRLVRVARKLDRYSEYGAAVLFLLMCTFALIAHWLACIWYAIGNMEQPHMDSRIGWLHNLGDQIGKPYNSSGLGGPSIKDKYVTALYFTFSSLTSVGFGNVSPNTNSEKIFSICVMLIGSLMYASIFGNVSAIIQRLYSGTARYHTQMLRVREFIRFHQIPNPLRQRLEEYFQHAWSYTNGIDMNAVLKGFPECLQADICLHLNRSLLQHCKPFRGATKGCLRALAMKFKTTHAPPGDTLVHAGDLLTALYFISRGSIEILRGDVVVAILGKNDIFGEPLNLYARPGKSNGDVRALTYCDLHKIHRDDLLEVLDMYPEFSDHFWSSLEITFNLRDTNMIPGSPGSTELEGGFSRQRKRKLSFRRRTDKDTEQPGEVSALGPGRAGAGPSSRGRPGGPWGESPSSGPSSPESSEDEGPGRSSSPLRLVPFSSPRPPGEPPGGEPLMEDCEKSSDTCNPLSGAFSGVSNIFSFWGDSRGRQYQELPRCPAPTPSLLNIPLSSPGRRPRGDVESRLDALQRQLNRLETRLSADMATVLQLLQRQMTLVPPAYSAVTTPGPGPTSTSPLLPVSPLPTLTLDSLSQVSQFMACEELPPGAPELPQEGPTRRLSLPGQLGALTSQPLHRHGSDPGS
How it was run: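 In hERG-transduced U2OS cells, dye-loaded for 1 hr at room temperature in dark, test compounds incubated 10 min at 37 °C before thallium stimulation. AC50 values derived by Hill modelling of concentration-response.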

[2] = molecular target: Luciferin 4-monooxygenase (Photinus pyralis) (UniProt P08659); assay: Biochemical firefly luciferase enzyme assay for NPC (AID 624030);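 note: purified P. pyralis luciferase at 10 nM with luciferin and ATP substrate; nearly all actives have a fitted effect of over 70% in size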
Luciferin 4-monooxygenase (Photinus pyralis), sequence (P08659 whole entry, looked up): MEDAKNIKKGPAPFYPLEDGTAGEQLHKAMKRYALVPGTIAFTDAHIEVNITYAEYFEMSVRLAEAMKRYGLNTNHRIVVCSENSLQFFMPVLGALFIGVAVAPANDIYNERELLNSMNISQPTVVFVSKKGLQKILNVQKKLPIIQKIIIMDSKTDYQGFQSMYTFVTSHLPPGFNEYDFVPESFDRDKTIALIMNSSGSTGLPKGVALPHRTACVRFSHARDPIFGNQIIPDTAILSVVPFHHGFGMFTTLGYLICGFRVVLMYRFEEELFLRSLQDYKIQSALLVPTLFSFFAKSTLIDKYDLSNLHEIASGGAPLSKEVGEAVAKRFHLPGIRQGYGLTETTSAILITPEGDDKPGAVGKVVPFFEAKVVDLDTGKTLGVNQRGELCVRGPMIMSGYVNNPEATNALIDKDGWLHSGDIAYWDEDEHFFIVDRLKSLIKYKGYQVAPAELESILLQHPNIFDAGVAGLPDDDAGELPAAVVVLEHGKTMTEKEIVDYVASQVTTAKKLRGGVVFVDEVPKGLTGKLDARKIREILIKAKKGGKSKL
How it was run: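 Direct inhibition of firefly luciferase enzyme (10 nM final, 50 mM Tris Acetate) assessed by luminescence within 5 minutes. Percent activity scaled between DMSO and PTC124 positive control, with concentration-effect curves classified by fit quality and response.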

[3] = S16 Schwann cell viability assay (CellTiter-Glo assay) (AID 624031); note: nearly all actives have a fitted effect of over 70% in size; note: potency is the fitted concentration of half-maximal effect
How it was run: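 Following overnight culture in 10% FBS DMEM, parental S16 rat Schwann cells are dosed for 24 h at 37 °C. Viability is read as CellTiter-Glo luminescence and expressed as % activity relative to DMSO (0%) and no-cell wells.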

[4] = S16 Schwann cell PMP22 intronic element firefly luciferase assay (AID 624032); note: nearly all actives have a fitted effect of over 30% in size; note: potency is the fitted concentration of half-maximal effect
How it was run: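 Luciferase reporter of PMP22 intronic-element expression in stably transfected S16 rat Schwann cells, read by ONE-Glo luminescence after 24 h compound exposure at 37 C. Activity scaled between DMSO (0%) and positive-control PTC124; concentration-effect curves quality-classified.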

[5] = S16 Schwann cell PMP22 intronic element beta-lactamase assay (AID 624044; calls by dose curve; note: nearly all actives have a fitted effect of over 15% in size); conditions: S16 rat Schwann cells, PMP22 element beta-lactamase FRET, 24 h; ratio activity, negative = inhibition: at 38.3 µM (top of the series)
How it was run: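 Beta-lactamase reporter under a PMP22 intronic regulatory element in stable S16 rat Schwann cells; 24 h compound exposure. 460 nm blue signal normalized between DMSO (0%) and potassium clavulanate, with 535 nm FRET tracking viability; curves classed by r2 and response.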

[6] = molecular target: Glutaminase kidney isoform, mitochondrial (Homo sapiens) (UniProt O94925); assay: qHTS for Inhibitors of Glutaminase (GLS): LOPAC Validation (AID 624146);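 note: glutamate product detected by oxidase and peroxidase coupled Amplex red fluorescence gain; nearly all actives have a fitted effect of over 60% in size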
Glutaminase kidney isoform, mitochondrial (Homo sapiens), sequence (O94925 whole entry, looked up, canonical isoform): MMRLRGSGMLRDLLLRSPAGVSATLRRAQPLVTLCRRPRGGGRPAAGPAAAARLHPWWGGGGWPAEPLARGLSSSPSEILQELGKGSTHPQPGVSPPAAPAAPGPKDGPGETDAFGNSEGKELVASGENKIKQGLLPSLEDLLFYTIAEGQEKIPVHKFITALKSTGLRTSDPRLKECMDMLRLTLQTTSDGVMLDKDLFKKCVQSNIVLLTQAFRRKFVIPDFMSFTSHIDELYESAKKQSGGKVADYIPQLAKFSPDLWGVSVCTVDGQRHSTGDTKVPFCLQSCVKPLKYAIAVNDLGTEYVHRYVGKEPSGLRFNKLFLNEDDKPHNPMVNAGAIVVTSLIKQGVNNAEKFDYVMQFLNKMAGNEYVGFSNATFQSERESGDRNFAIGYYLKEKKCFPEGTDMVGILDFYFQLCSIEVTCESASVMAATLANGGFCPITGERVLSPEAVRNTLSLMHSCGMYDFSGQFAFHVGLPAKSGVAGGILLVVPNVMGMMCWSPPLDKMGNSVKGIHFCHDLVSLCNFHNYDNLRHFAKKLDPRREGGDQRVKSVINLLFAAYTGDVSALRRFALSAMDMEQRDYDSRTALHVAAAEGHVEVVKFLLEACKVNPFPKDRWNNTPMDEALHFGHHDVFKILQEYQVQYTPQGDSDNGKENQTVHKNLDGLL
How it was run: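 hKGA in 45 mM KH2PO4 (pH 8.2), 0.02% Tween-20 with compound, then 1mM L-Glutamine (stock as added) plus glutamate oxidase/HRP/Amplex red coupling mix. Fluorescence read initially and after 30 min at RT; signal change reflects glutamate formation.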

[7] = qHTS of Trypanosoma Brucei Inhibitors: LOPAC Validation (AID 624147)
How it was run: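 Glycolytic pyruvate kinase of T. brucei was incubated with substrate, test compound and 130 uM ADP for 45 minutes at room temperature. Luminescent Kinase-Glo Plus signal was measured after 10 minutes.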

[8] = molecular target: Glucagon-like peptide 1 receptor (Homo sapiens) (UniProt P43220); assay: qHTS of GLP-1 Receptor Agonists: LOPAC Validation (AID 624148);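 note: luminescence from a luciferase reporter switched on by cAMP; higher luminescence signal means agonism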
Glucagon-like peptide 1 receptor (Homo sapiens), sequence (P43220 whole entry, looked up): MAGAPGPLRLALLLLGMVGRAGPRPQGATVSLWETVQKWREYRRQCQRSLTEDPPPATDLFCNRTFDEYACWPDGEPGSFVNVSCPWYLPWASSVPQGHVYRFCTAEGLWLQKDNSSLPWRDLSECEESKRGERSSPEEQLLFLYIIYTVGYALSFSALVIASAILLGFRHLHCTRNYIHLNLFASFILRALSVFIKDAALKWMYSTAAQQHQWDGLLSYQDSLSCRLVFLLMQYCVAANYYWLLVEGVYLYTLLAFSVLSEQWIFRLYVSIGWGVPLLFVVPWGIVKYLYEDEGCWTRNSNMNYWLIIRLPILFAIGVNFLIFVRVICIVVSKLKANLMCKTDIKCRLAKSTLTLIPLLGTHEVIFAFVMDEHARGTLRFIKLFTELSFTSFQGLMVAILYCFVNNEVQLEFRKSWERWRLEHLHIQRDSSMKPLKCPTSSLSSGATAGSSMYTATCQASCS
How it was run: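 Agonism scored as increased luciferase luminescence driven by cAMP in HEK293 clones carrying GLP-1R. Cells settled 12 hours, received compound for 4-6 hr at 37 deg C, 5% CO2, and were read after 12 min detection reagent at RT.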

[9] = qHTS of Nrf2 Activators: LOPAC Validation (AID 624149)
How it was run: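 AREc32_Fluc cells, 1000/well, OPTI-MEM + 5% FBS, o/n 37 deg C 5% CO2; compound pin-transfer, 24 hr 37 deg C; Steady-Glo 30 min RT, luminescence read.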

[10] = HTS Assay for Allosteric Antagonists of the Human D2 Dopamine Receptor: Hit Validation in HTRF (AID 624455)
How it was run: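 HTRF read-out; cells stably expressing D1 receptor; hits scored for inhibition of D1-mediated response. Primary screen: calcium flux, force-coupled inducible Hek293 Trex D2 line, antagonism vs EC80 dopamine.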

Measured: Potency

CCOC(=O)c1cccc(N)c1
inactive: [1] | [2] | [3] | [4]

CCCCCCCCCCCCCCCCOP(=O)([O-])OCC[N+](C)(C)C
inactive: [1] | [2] | [3] | [4] | [5]

COc1ccc(CN2CCN(C(c3ccc(F)cc3)c3ccc(F)cc3)CC2)c(OC)c1OC
active: [1] 1.12 µM | [3] 28.7 µM | [4] 10.2 µM
inactive: [2]

Cc1c(F)c(N2CCNC(C)C2)cc2c1c(=O)c(C(=O)O)cn2C1CC1 (stereo not drawn)
inactive: [1] | [2] | [3] | [4]

CC(C)(C(=O)c1cccnc1)c1cccnc1
inactive: [1] | [2] | [3] | [4] | [5]

CCOC(=O)n1ccn(C)c1=S
inactive: [1] | [2] | [3] | [4]

Cc1ccnc(NS(=O)(=O)c2ccc(N)cc2)n1
inactive: [1] | [2] | [3] | [4]

Cc1c(C(C)C)c(=O)n(-c2ccccc2)n1C
inactive: [1] | [2] | [3] | [4]

CC(=O)OCC(=O)NCCCOc1cccc(CN2CCCCC2)c1
inactive: [1] | [2] | [3] | [4]

O=C(CCCN1CCC(O)(c2ccc(Br)cc2)CC1)c1ccc(F)cc1
inactive: [2] | [3] | [4]
active: [1] 0.126 µM

NCCc1ccn[nH]1
inactive: [1] | [2] | [3] | [4]

CCCCCCCCCCCCCCCCCC(=O)OCC(O)CO (stereo not drawn)
inactive: [1] | [2] | [3] | [4]

O=C(O)CNC(=O)c1ccccc1
inactive: [1] | [2] | [3] | [4]

CCOc1ccc(NC(=O)CC(C)O)cc1 (stereo not drawn)
inactive: [1] | [2] | [3] | [4]

CCCCN1CCCC1C(=O)Nc1c(C)cc(C)cc1C (stereo not drawn)
inactive: [1] | [2] | [3] | [4]

CN1C(CCl)Nc2cc(Cl)c(S(N)(=O)=O)cc2S1(=O)=O (stereo not drawn)
active: [4] 0.161 µM
inactive: [1] | [2] | [3]

O=C1c2ccccc2C(=O)C1c1ccccc1
inactive: [1] | [2] | [3] | [4]

CC(=O)OCC(=O)[C@@]1(OC(C)=O)[C@@H](C)C[C@H]2[C@@H]3C[C@H](F)C4=CC(=O)C=C[C@]4(C)[C@@]3(F)[C@@H](O)C[C@@]21C
inactive: [1] | [2] | [3] | [4]

Nc1ccc(C(=O)Nc2ccccc2N)cc1
inactive: [1] | [2] | [3] | [4]

COc1cc(C(=S)N2CCOCC2)cc(OC)c1OC
inactive: [1] | [2] | [3] | [4]

CCCCOc1cc(C(=O)NCCN(CC)CC)c2ccccc2n1
active: [1] 4.47 µM
inactive: [2] | [3] | [4]

C[C@]12CCC(=O)C=C1CC[C@H]1[C@@H]3CC[C@](O)(C(=O)CO)[C@@]3(C)C[C@H](O)[C@@]12F
inactive: [2] | [3] | [4]

COc1ccc(C2C(=O)c3ccccc3C2=O)cc1
inactive: [2] | [3] | [4]

COc1ccc(/C=C/C(=O)c2ccc(OC)cc2OC)cc1
inactive: [1] | [3] | [4] | [5]

C[C@@H]1C(=O)NC2=Nc3cccc(Cl)c3CN21
inactive: [1] | [2] | [5] | [6] | [7] | [8] | [9] | [10]

O=C(N/N=C/c1ccccc1O)c1ccncc1
inactive: [1] | [4]

c1ccc(CNCCNCc2ccccc2)cc1
inactive: [2] | [3] | [4]

Cc1ccc(C(=O)C(C)CN2CCCCC2)cc1 (stereo not drawn)
inactive: [2] | [3] | [4]

Cc1onc(-c2c(Cl)cccc2Cl)c1C(=O)N[C@@H]1C(=O)N2[C@@H]1SC(C)(C)[C@@H]2C(=O)O
inactive: [2]
